From PubChem BioAssay
Compounds with a hit are over-represented: about 1.2% of the library has one in this group of screens.
HttQ103 aggreg – mutant huntingtin aggregation inhibition; PC12 HttQ103-GFP aggregates, Acumen cytometry, 40 h; Potency, µM (series often up to 46.1 µM), without a hit: at the top dose activity change, negative = inhibition, actives largely listed as inhibitors; actives 1.1% (n = 220,000); AID 1688; further: potency means the concentration at half of the fitted maximal effect; on the % scale 0 is the no-effect control and ±100 the full control effect; nearly all actives have a fitted effect of over 60% in size
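Multiplexed with ATP-based cell death, this channel scores GFP aggregates in PC12 cells expressing inducible HTTex1-Q103-GFP. Induction used 100 nM tebufenozide; compounds were tested in concentration series.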
HTT ATP protect – cytoprotection in Huntington HTT-Q103 PC12 cell model; PC12 HTT-Q103 induced, cytoprotection, ATP luminescence, 40 h; Potency, µM (doses to about 56.4 µM), for inactives: cytoprotection (ATP increase), most hits filed as activators; actives 0.14% (n = 230,000); further: potency means the concentration at half of the fitted maximal effect; % of control where 0% means no effect; nearly all actives have a fitted effect of over 45% in size
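Rat PC12, Q103 Htt exon1-GFP fusion, ecdysone promoter; tebufenozide inducer 100 nM final; compound titration; qHTS, 1500 cells/well; ATPlite luminescent read.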
GLA inh pH 4.5 – blocks human alpha-galactosidase A at pH 4.5 | P06280 | purified enzyme, 4-MU-alpha-Gal fluorescence, pH 4.5 | activity change, negative = inhibition, % at 105 µM | 230,000 tested, under 10 active;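 further: 0% = full activity with enzyme and -100% = basal without enzyme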
PKM2 act – PKM2 (human) enzyme activation; actives 0.34% (n = 260,000); Potency, µM (doses to about 57.5 µM), without a hit: at the top dose activation, most hits filed as activators; purified PKM2, Kinase-Glo ATP luminescence, activation; response scale: 0% is enzyme alone, no compound; P14618; further: potency means the concentration at half of the fitted maximal effect; on the % scale 0 is the no-effect control and ±100 the full control effect; nearly all actives have a fitted effect of over 55% in size
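Purified hPK-M2 (>95%) run at intermediate activity with 0.1 mM ADP and 0.5 mM PEP in 50 mM imidazole pH 7.2, KCl, MgCl2; 1 h room temperature. ATP formed read by Kinase-Glo luminescence; normalized to uninhibited and no-enzyme controls.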
aGal spleen mod – inhibits or activates alpha-galactosidase in human spleen homogenate; human spleen homogenate, 4MU-alpha-Gal fluorescence, 40 min; Potency, µM (titrated, usually from 80 µM), inactives show at the top dose activity change, negative = inhibition, hits mostly inhibitors; actives 0.008% (n = 240,000);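 further: potency means the concentration at half of the fitted maximal effect; 0% = enzyme with vehicle and -100% = no enzyme basal signal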
Target sequence (P06280 32-429 limits assumed): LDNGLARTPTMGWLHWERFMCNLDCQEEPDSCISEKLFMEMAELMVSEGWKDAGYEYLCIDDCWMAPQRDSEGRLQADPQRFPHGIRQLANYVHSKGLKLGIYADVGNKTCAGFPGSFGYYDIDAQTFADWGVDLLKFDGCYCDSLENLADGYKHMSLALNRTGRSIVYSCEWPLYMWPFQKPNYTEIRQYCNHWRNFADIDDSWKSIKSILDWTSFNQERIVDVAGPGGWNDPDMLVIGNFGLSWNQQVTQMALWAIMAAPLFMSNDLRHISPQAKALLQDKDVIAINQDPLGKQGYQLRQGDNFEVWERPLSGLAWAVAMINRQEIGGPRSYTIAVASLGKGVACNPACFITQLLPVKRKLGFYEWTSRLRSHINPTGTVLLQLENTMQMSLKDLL
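qHTS titration in buffer at pH 5.0. Alpha-galactosidase activity in spleen homogenate was measured via 4-methylumbelliferone release from 1 mM fluorogenic substrate after 40 min at 37C and a pH 10 stop. AC50 came from Hill fits of control-normalized data.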
* hit, by the source's call; ? = inconclusive; / = no result given; ! = repeats disagree; [ ] = another dose, or the depositor's remark. The call rests on the fitted dose curve; in most records, active means well fitted curve in the direction sought with a large enough effect; inconclusive means small, poorly fitted or top-dose-only effect, or another doubt; inactive means no such curve, though single readings can be large; an effect the other way counts as inactive or inconclusive.

SMILES	HttQ103 aggreg	HTT ATP protect	GLA inh pH 4.5	PKM2 act	aGal spleen mod
Nc1ncnc2c1ncn2[C@@H]1O[C@H](COP(=O)(O)OP(=O)(O)OP(=O)(O)O)[C@H]2OC3(O[C@H]21)C([N+](=O)[O-])=CC(=[N+]([O-])[O-])C=C3[N+](=O)[O-] (some centres undefined)	/	-20%	-5	/	7%
CCC1=C(C[C@H]2NCCc3cc(OC)c(OC)cc32)C[C@H]2c3ccccc3CCN2C1	/	2%[10 µM]	/	/	/
CCN(CC)c1ccc(/C=C/[N+](=O)[O-])cc1	-8%	-20%	1	-11%	8%
C[C@]12O[C@H](C[C@]1(O)CO)n1c3ccccc3c3c4c(c5c6ccccc6n2c5c31)CNC4=O	1.6µM*	-98%	/	/	/
Oc1ccc2c3c1O[C@H]1c4c(c5ccccc5n4Cc4ccccc4)C[C@@]4(O)C(C2)N(CC2CC2)CC[C@]314	/	-156%	/	/	-3%
CCCCOCCCn1c(N)c(C(=O)OCCOC)c2nc3ccccc3nc21	13µM*	7%	3	19%	3%
CNc1ccccc1C(=O)O	/	/	21	/	?
C=CC(=O)OCC(CC)CCCC (centres undefined)	/	41%	/	/	-7%
NC(Cc1ccc(Oc2cc(I)c(O)c(I)c2)c(I)c1)C(=O)O (centres undefined)	-10%	-51%	/	/	/
S=C=S	17%	-2%	/	/	9%
Cc1nn(Cc2ccc(Cl)cc2Cl)c(Cl)c1C(=O)O	-5%	16%	8	-5%	-5%
CC[n+]1c(/C=C/N(C)c2ccccc2)sc2ccc(Cl)cc21	13µM*	-84%	-7	-11%	-6%
CCOc1cc(-c2c(C#N)c(=O)[nH]c3c2c(C)nn3-c2ccc(F)cc2)ccc1O	13µM*	1%	5	21%	-3%
C[CH2][Hg][S]c1ccccc1C(=O)O	2.5µM*	-323%	3	/	-26%
CN(C)C1CSSSC1	/	/	/	/	-18%
COc1ccc(N2C(=O)/C(=C/C=C/c3ccccc3[N+](=O)[O-])C(=O)NC2=S)cc1	-8%	29%	-9	20µM*	3%
CO[C@@H](COC(N)=O)C1=C(N2CC2)C(=O)C(C)=C(N2CC2)C1=O	5µM*	-98%	/	/	/
CCOC(=O)CCN(SN(C)C(=O)Oc1cccc2c1OC(C)(C)C2)C(C)C	/	/	/	/	5%
O=C1NC(=O)N(c2cccc(Cl)c2)C(=O)/C1=C\c1ccc(Sc2nc3ccccc3[nH]2)o1	-10%	4%[10 µM]	1	19%	-4%
COc1cc([C@@H]2c3cc4c(cc3[C@@H](OC)[C@H]3COC(=O)[C@H]23)OCO4)cc(OC)c1O	?	-64%[10 µM]	2	32µM*	5%
COc1cc(/C=C/[N+](=O)[O-])ccc1O	25µM*	/	-7	2%	-7%
O=C(Nc1cccc(F)c1)N1CC2(CCNCC2)C1	/	11%	/	/	-7%
CCCCCC(O)C1C(=O)OC(C)C(O)\C=C/C=C\C=C/C=C\C=C(\C)C(O)C(O)C(O)CC(O)CC(O)CC(O)CC(O)CC1O (centres undefined)	23%	40%	/	/	/
O=C(O)c1ccccc1-c1c2cc(Br)c(=O)cc-2oc2[c]([Hg])c(O)c(Br)cc12	5µM*	-323%	0	/	-27%
CO[C@@H]([CH2][Hg])CN1C(=O)c2ccccc2S1(=O)=O.Cn1c(=O)c2nc[nH]c2n(C)c1=O	/	-2%[10 µM]	/	/	/
SMILES	HttQ103 aggreg	HTT ATP protect	GLA inh pH 4.5	PKM2 act	aGal spleen mod
C[C@@H]1C[C@H]2OC(=O)C3(CO3)[C@H]2[C@H](O)[C@]2(C)C(=O)C3OC3[C@@H]12 (some centres undefined)	-4%[9.22 µM]	-5%[10 µM]	-2	-2%	-9%
CCC(=NCc1ccc2c(c1)OCO2)c1c(O)n(C)c(=O)n(C)c1=O	20µM*	-25%[0.074 µM]	0	-1%	3%
CCn1nc(-c2cccs2)nc2c(=O)n(C)c(=O)nc1-2	18µM*	-92%[10 µM]	-1	-8%	3%
CCCCCCn1c(N)c(C(=O)NCCN2CCOCC2)c2nc3ccccc3nc21	32µM*	-27%[0.074 µM]	11	9%	25%
O=C(O)[C@H]1C2c3ccccc3C(c3ccccc32)[C@@H]1C(=O)NCC1CC1	/	-4%[10 µM]	/	/	/
CCOC(=O)C(O)(c1ccc(N(CC)C(=O)OC)cc1)C(F)(F)F (centres undefined)	1.6µM*	-2%[0.074 µM]	4	-6%	-1%
NC(=S)c1cn(C2OC(CO)C(O)C2O)c2ncnc(N)c12 (centres undefined)	2.8µM*	-89%[10 µM]	-6	-1%	-1%
CN1C[C@@H](CNC(=O)OCc2ccccc2)C[C@H]2c3cccc4c3c(cn4C)C[C@@H]21	/	-10%[1.9 µM]	/	/	/
ClCC[N+]12CC[N+](CCCl)(CC1)C2 (tested in a mixture with another compound)	/	-2%[10 µM]	/	/	/
COc1ccc(N2C(=O)/C(=C/c3cccs3)C(=O)NC2=S)cc1	-1%[9.22 µM]	-3%[10 µM]	1	14µM*	6%
C[C@@H]1OC=C2[C@@H](O)[C@H]3O[C@H]3C(=O)[C@@]23[C@H]1[C@H]1C2=C([C@@H](O)[C@H]4O[C@@H]4C2=O)[C@@H]3O[C@@H]1C	/	5.6µM*	/	/	-8%[17.5 µM]
C[C@@H]1CC[C@H]2[C@@H](C)C(=O)O[C@@H]3O[C@@]4(C)CC[C@@H]1[C@]32OO4	/	/	/	0%	/
O=C(Oc1ccccc1)N1CCC2(CCN(Cc3nccs3)CC2)CC1	/	-18%	/	/	1%
CC[n+]1c(/C=C/C=C/c2ccc(N(C)C)cc2)sc2ccccc21	?	-51%[10 µM]	0	-34%	5%
CC(C)NCC(O)COc1cccc2[nH]ccc12 (centres undefined)	-5%	-9%	-3	-5%	10µM*!
O=C1NC(=O)N(c2ccccc2)C(=O)/C1=C/c1ccc(Sc2ccccc2)o1	-8%	-22%	/	28µM*	2%
Cc1cc(C(=O)CS(=O)(=O)c2ccc(F)cc2)cc(C)c1OC(=O)N(C)C	-4%	-25%[10 µM]	11	-14%	28µM*
OC[C@@H](O)[C@H]1O[C@@H]2OC(C(Cl)(Cl)Cl)O[C@H]2[C@H]1O (some centres undefined)	0%	26%	/	/	/
CC(C)n1c(O)c(C2c3cc(Cl)ccc3Oc3[nH]c(=O)n(C(C)C)c(=O)c32)c(=O)[nH]c1=O (centres undefined)	?	-24%[10 µM]	2	14µM*	2%
C=C1C(=O)O[C@@H]2C[C@@H](C)[C@@H]3C=CC(=O)[C@@]3(C)[C@@H](O)[C@H]12	2.2µM*	?	2	22%	?
C[C@@]12CC[C@H]3[C@@H](CC[C@@H]4C[C@H]5S[C@H]5C[C@]43C)[C@H]1CC[C@H]2O	3%[20.6 µM]	-4%[40.3 µM]	0	/	3%[29.1 µM]
CC(=O)c1c(O)n(-c2cccc(Cl)c2)c(=O)[nH]c1=O (tested in a mixture with another compound)	19%[9.22 µM]	-14%[10 µM]	-1	1%	-5%
COc1cccc2c1C(=O)c1c(O)c3c(c(O)c1C2=O)C[C@@](O)(C(=O)CO)C[C@@H]3O[C@H]1C[C@H](N)[C@H](OC2CCCCO2)[C@H](C)O1 (some centres undefined)	4µM*	-80%	/	/	/
CC(Cl)CCl (centres undefined)	/	-26%	/	/	2%
CCC(=NCCN1CCCCC1)c1c(O)n(C)c(=O)n(C)c1=O	8%	6%	-2	-4%	3%
O=C(Nc1ccccc1)N1CC[C@@]2(CCCNC2)C1	/	1%	/	/	6%
